We go through six compounds from PubChem BioAssay (Tox21).

Each structure is given as a SMILES string. Values without a mark were called inactive. Results filed as inconclusive are left out. Activity calls are given as the source filed them. Unless noted, calls follow the shape of the dose curve; as a rule, active = well fitted curve in the direction sought with a large enough effect in the repeat runs; inconclusive = weak or mixed curves; inactive = no such curve, though single readings can be large; an effect the other way counts as inactive or inconclusive.

Assay [1] in a line: qHTS assay to identify small molecule antagonists of the constitutive androstane receptor (CAR) signaling pathway - cell viability counter screen (AID 1224837). Also: nearly all actives have a fitted effect of over 45% in size. Also: potency is read from the fitted curve at half-maximal effect. The essentials:
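HepG2-CYP2B6-hCAR cells, 2500/well, 4 hr pre-incubation; compound titration, 15 conc.; CITCO 50 nM final; 23 hr, 37 C/5% CO2; CellTiter-Fluor, fluorescence intensity.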

Assay [2] deals with Nuclear receptor subfamily 1 group I member 3 (Homo sapiens) (UniProt Q14994). Kind of assay: qHTS assay to identify small molecule antagonists of the constitutive androstane receptor (CAR) signaling pathway (AID 1224838).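 Also: HepG2 cells stably expressing hCAR with CYP2B6 luciferase reporter stimulated by CITCO; nearly all actives have a fitted effect of over 40% in size.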 Also: potency is read from the fitted curve at half-maximal effect. Put shortly:
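HepG2-CYP2B6-hCAR cells; 4 h pre-incubation; cpd (15 conc) + CITCO 50 nM final; 24 h, 37 C/5% CO2; ONE-Glo, luminescence.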

For assay [3] the target is unchanged. Kind of assay: qHTS assay to identify small molecule agonists of the constitutive androstane receptor (CAR) signaling pathway (AID 1224839).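 Also: HepG2 cells stably carrying human CAR and a CYP2B6 luciferase reporter; nearly all actives have a fitted effect of over 15% in size.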 Put shortly: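 Cells were plated and incubated 4 hrs, then dosed with compounds at 15 concentrations. PK11195 was added to 0.75 uM final. After 24 hrs at 37 C, luciferase luminescence was measured.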
Assay [4] in a line: qHTS assay to identify small molecule antagonists of the estrogen related receptor signaling pathway with the pleiotropic PPARgamma coactivator (PGC) from Tox21 10K library - cell viability counter screen (AID 1224840; active = well fitted cell-killing curve with a large enough effect in the repeat runs, not every such curve was filed as active; also: nearly all actives have a fitted effect of over 40% in size; also: potency is read from the fitted curve at half-maximal effect). The essentials:
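PGC/ERR cells, 2,000/well; 6 h pre-incubation 37 C/5% CO2; cpd in DMSO via pin tool; 17.5 h 37 C; CellTiter-Fluor, 30 min; fluorescence.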

Assay [5] can be described thus: qHTS assay to identify small molecule antagonists of the estrogen related receptor signaling pathway with the pleiotropic PPARgamma coactivator (PGC) from Tox21 10K library (AID 1224841; call rule not given here; also: actives are mostly falling curves and most rising ones were filed inactive; nearly all actives have a fitted effect of over 50% in size; also: potency is read from the fitted curve at half-maximal effect). Put shortly:
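PGC/ERR cell line, 2,000 cells/well; 6 h pre-incubation 37 C/5% CO2; compounds (DMSO) pinned in; 18 h, 37 C; One-Glo, 30 min RT; luminescence.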

Assay [6] in a line: qHTS assay to identify small molecule agonists of the estrogen related receptor signaling pathway with the pleiotropic PPARgamma coactivator (PGC) from Tox21 10K library (AID 1224842). Also: nearly all actives have a fitted effect of over 15% in size. Put shortly:
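PGC/ERR reporter cells (NTP line) were seeded 2,000 per well, rested 6 h at 37 C/5% CO2, then pin-dosed with compounds in DMSO for 18 h at 37 C; luciferase read by One-Glo luminescence after 30 min at room temperature.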

Assay [7] deals with Thyrotropin receptor (Homo sapiens) (UniProt P16473). Kind of assay: qHTS assay to identify small molecule agonists of the thyroid stimulating hormone receptor (TSHR) signaling pathway (AID 1224843; calls by dose curve; also: nearly all actives have a fitted effect of over 45% in size). Put shortly: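 Cell line HEK293 with TSHR; density 800/well. Exposure 30 min RT. Readout HTRF cAMP (cAMP-d2/anti-cAMP-cryptate), 1 h RT before reading.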
Chain of Thyrotropin receptor (Homo sapiens) (P16473 whole entry, looked up): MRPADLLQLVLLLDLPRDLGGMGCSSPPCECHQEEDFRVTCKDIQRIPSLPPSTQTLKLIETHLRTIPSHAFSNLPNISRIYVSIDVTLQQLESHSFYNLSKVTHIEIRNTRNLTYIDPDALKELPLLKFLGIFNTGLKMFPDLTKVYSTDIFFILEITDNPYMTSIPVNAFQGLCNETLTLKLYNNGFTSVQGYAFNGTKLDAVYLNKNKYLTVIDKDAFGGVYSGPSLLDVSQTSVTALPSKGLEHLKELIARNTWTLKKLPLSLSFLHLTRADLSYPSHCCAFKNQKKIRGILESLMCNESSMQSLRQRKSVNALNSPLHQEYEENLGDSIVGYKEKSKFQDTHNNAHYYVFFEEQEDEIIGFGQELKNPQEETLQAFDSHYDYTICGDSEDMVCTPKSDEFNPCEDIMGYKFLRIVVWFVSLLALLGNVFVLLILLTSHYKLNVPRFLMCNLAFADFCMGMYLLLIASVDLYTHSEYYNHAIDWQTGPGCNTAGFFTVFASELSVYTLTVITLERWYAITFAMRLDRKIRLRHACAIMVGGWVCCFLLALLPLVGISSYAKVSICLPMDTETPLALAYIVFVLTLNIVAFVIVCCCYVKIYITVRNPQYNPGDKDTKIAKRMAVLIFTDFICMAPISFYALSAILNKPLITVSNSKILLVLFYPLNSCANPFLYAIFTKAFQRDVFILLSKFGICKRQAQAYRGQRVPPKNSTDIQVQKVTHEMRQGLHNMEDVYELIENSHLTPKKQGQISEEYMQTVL
A short description of assay [8]: qHTS assay to identify small molecule agonists of the hypoxia (HIF-1) signaling pathway - cell viability counter screen (AID 1224844; calls by dose curve; also: nearly all actives have a fitted effect of over 50% in size; also: potency is read from the fitted curve at half-maximal effect). Put shortly: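 ME-180 HRE-bla cells, 2,000/well, 0.5% dialyzed FBS; 5 hr settle, 17 hr compound at 37C/5% CO2; CCF4-AM reporter read first, then CellTiter-Glo luminescence after 30 min RT.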
A short description of assay [9]: qHTS assay to identify small molecule agonists of H2AX (AID 1224845; active = well fitted activation curve with a large enough effect in the signal ratio in the repeat runs, not every such curve was filed as active; the % refers to the signal ratio). The essentials: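 Wild-type CHO-K1 cells plated overnight, then exposed 3 hr at 37C to compounds at 15 concentrations (0.76% DMSO). Lysed, then HTRF anti-pH2AX(S139)-cryptate/anti-H2AX-d2 detection after 24 hr at room temperature; emissions 665 and 620 nm.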
A short description of assay [10]: qHTS assay to identify small molecule agonists of the hypoxia (HIF-1) signaling pathway (AID 1224846; active = well fitted activation curve with a large enough effect in the signal ratio in the repeat runs, not every such curve was filed as active; the % refers to the signal ratio). Put shortly: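 Cell line: CellSensor HRE-bla ME-180; 2,000 cells/well; 0.5% dialyzed FBS; 5 h preincubation; DMSO compound pin transfer; 17 h, 37C, 5% CO2; CCF4-AM added; bla FRET signal scored for activation.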
Assay [11] can be described thus: qHTS assay to identify small molecule agonists of H2AX - cell viability counter screen (AID 1224847; calls by dose curve; also: nearly all actives have a fitted effect of over 30% in size; also: potency is read from the fitted curve at half-maximal effect). Put shortly:
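Cytotoxicity counter screen in wild-type CHO-K1 cells: a 3 hr compound treatment at 37C across 15 concentrations, followed by CellTiter-Glo luminescence to gauge viable cells.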

Assay [12] is described as follows: qHTS assay to identify small molecule antagonists of the estrogen related receptor (ERR) signaling pathway from Tox21 library (AID 1224848). Also: nearly all actives have a fitted effect of over 50% in size. Also: potency is read from the fitted curve at half-maximal effect. The essentials:
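Screening used an ERR reporter line supplied by NTP, exposed for 18 h at 37 C to library compounds delivered in DMSO. Signal was luciferase luminescence developed with ONE-Glo at room temperature for 30 min.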

Assay [13] is described as follows: qHTS assay to identify small molecule agonists of the estrogen related receptor (ERR) signaling pathway from Tox21 library (AID 1224849; calls by dose curve; also: nearly all actives have a fitted effect of over 15% in size). Conditions: ERR reporter cell line, ONE-Glo luciferase, 18 h; at 92.4 µM (top of the series) unless noted. The essentials: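 ERR cells, 6 h pre-incubation 37 C/5% CO2; cpd in DMSO pinned; 18 h 37 C; ONE-Glo added, 30 min RT; luminescence read. Agonist mode, qHTS.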

Assay [14] is described as follows: qHTS RealTime-Glo MT Cell Viability Assay in HepG2 cells - 24 hour (AID 1224867). Also: nearly all actives have a fitted effect of over 50% in size. Also: potency is read from the fitted curve at half-maximal effect. Put shortly: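 Real-time, nonlytic viability: 600 HepG2 cells/well mixed with NanoLuc enzyme plus prosubstrate; 5 h settle, compound (DMSO) added by pintool; luminescence monitored over 40 h at 37 C.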
A short description of assay [15]: qHTS RealTime-Glo MT Cell Viability Assay in HEK293 cells - 32 hour (AID 1224868). Also: nearly all actives have a fitted effect of over 50% in size. Also: potency is read from the fitted curve at half-maximal effect. The essentials:
(§1)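 Cells + reagent dispensed (600 cells/well, HEK293) → 5 h at 37 C/5% CO2 → 23 nL compound in DMSO pinned → 40 h at 37 C → luminescence read at 0, 8, 16, 24, 32, 40 h.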

Assay [16] in a line: A CellTox Green Cytotoxicity Assay to monitor cytotoxicity in HEK293 cells - 0 hour (AID 1224869). Also: nearly all actives have a fitted effect of over 50% in size. The essentials:
(§2)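 Nonlytic real-time cytotoxicity: HEK293 + CellTox Green reagent plated, 5 h preincubation, pintool compound addition (23 nL in DMSO), 37 C for 40 h, fluorescence measured at successive time points.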

Assay [17] can be described thus: qHTS RealTime-Glo MT Cell Viability Assay in HepG2 cells - 40 hour (AID 1224870). Also: nearly all actives have a fitted effect of over 50% in size. Also: potency is read from the fitted curve at half-maximal effect. The essentials:
(§3)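 HepG2 cells mixed with RealTime-Glo MT reagents (NanoLuc plus cell-permeant prosubstrate) were seeded at 600 cells/well, incubated 5 h at 37 C/5% CO2, then pinned with compounds in DMSO; nonlytic luminescence tracked viability during 40 h treatment.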

The nature of assay [18]: A CellTox Green Cytotoxicity Assay to monitor cytotoxicity in HEK293 cells - 40 hour (AID 1224871). Also: nearly all actives have a fitted effect of over 45% in size. Also: potency is read from the fitted curve at half-maximal effect. Put shortly: as §2
Assay [19] can be described thus: qHTS RealTime-Glo MT Cell Viability Assay in HEK293 cells - 16 hour (AID 1224872). Also: nearly all actives have a fitted effect of over 50% in size. Also: potency is read from the fitted curve at half-maximal effect. The essentials: as §1
The nature of assay [20]: qHTS RealTime-Glo MT Cell Viability Assay in HepG2 cells - 8 hour (AID 1224873). Also: nearly all actives have a fitted effect of over 55% in size. Also: potency is read from the fitted curve at half-maximal effect. Put shortly:
as §3
% is scaled to controls: 0 for no effect and ±100 for the full control effect.

Chain of Nuclear receptor subfamily 1 group I member 3 (Homo sapiens) (Q14994 whole entry, looked up): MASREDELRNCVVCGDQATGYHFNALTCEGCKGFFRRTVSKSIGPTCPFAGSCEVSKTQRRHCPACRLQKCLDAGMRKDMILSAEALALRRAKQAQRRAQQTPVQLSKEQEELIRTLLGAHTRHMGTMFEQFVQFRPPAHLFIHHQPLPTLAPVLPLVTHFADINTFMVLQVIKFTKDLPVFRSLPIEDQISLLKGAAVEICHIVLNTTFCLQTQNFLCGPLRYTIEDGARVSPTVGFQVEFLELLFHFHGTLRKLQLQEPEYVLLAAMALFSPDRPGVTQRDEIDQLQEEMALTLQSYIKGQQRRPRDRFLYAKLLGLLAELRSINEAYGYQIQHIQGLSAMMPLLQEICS

`Nc1ccc(F)c([N+](=O)[O-])c1`: the Potency entry in [1], in assay [2], in [3], in assay [4], in assay [6] and in assay [7] was “inactive” in each case. Also, the Potency result in [8], in assay [9], in assay [10], in assay [11], in assay [14] and in [15] was “inactive” each time. Also, the Potency entry in assay [16], in assay [17], in assay [18], in [19] and in assay [20] was “inactive” each time. Moreover, the Potency in [5] was 30.6 µM (active); in assay [12], 34.4 µM (active). Also, the activity change, positive = activation in [13] was -30.4%.
Take `Nc1c(Br)cc([N+](=O)[O-])cc1Br`: the Potency entry in assay [1], in [2], in assay [3], in assay [4], in [6] and in assay [8] was “inactive” each time. The Potency entry in assay [9], in assay [10], in [11], in [14], in assay [15] and in [16] was “inactive” throughout. Also, the Potency result in [17], in assay [18], in assay [19] and in assay [20] was “inactive” each time. The Potency in assay [5] is 54.5 µM (active). Moreover, in assay [13], the activity change, positive = activation was -20.8%.
As for `CN(C[C@@H](CC[N+]12CCC(C3CCCCC3)(CC1)CC2)c1ccc(Cl)c(Cl)c1)C(=O)c1cc(C(F)(F)F)cc(C(F)(F)F)c1`, the Potency in [1] was 68.6 µM (active); in [2] it was 54.5 µM (active); in assay [4] it was 30.6 µM (active); in assay [8], 19.5 µM (active); in [11], 50.5 µM (active); in assay [12], 27.3 µM (active). For the same compound, the Potency is 21.9 µM (active) in assay [14]; 2.19 µM (active) in [15]; 21.9 µM (active) in assay [17]; 27.5 µM (active) in [18]; 3.09 µM (active) in [19]; 24.5 µM (active) in [20]. The Potency entry in assay [3], in [5], in [9] and in assay [16] was “inactive” in each case. The activity change, positive = activation in assay [13] is -78.4%.
Consider `Clc1ccc2c(Cl)ccnc2c1`, for which the Potency entry in assay [1], in assay [2], in assay [3], in [4], in assay [5] and in [6] was “inactive” each time. The Potency result in assay [7], in assay [8], in [9], in assay [10], in [12] and in assay [14] was “inactive” throughout. Further, the Potency result in [15], in assay [16], in assay [17] and in assay [19] was “inactive” throughout. In [13], the activity change, positive = activation is 1.29%.
For the compound `C=Cc1ccncc1`, the Potency result in assay [1], in [2], in assay [3], in assay [4], in assay [5] and in assay [6] was “inactive” throughout. Moreover, the Potency result in assay [7], in [8], in assay [9], in [10], in assay [11] and in assay [12] was “inactive” each time. The Potency entry in assay [14], in assay [15], in [16], in assay [17], in [18] and in assay [19] was “inactive” in each case. In assay [20], the Potency result is “inactive”. Besides, the activity change, positive = activation in assay [13] is 4.99%.
Regarding `Clc1cccc(Cl)n1`, the Potency entry in assay [1], in assay [2], in assay [3], in assay [4], in assay [5] and in assay [6] was “inactive” in each case. Besides, the Potency result in assay [8], in [9], in [10], in [12], in [14] and in assay [15] was “inactive” throughout. For the same compound, the Potency result in assay [16], in assay [17], in assay [18], in assay [19] and in assay [20] was “inactive” in each case. The activity change, positive = activation in assay [13] is 0.024%.
